In PMC5540273 (PLoS ONE, 2017):

How the values were obtained:
Conditions in all cases: concentration: 1 μM, replicates: in singlicate; n = 1
PIK4CB = tested on: T1, PIK4CB
T1 construct: gene PI4KB

PIKFYVE = tested on: PIKFYVE
PIM1 = tested on: PIM1
PIM2 = tested on: PIM2
PIM3 = tested on: PIM3
PIP5K1A = tested on: PIP5K1A
PIP5K1C = tested on: PIP5K1C
PIP5K2B = tested on: PIP5K2B
PIP5K2C = tested on: T2, PIP5K2C
T2 construct: gene PIP4K2C

PKAC-alpha = tested on: T3, PKAC-alpha
T3 construct: gene PRKACA
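Note: KINOMEscan kinase panel screen.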

Structure (SMILES)	%Inh (PIK4CB)	%Inh (PIKFYVE)	%Inh (PIM1)	%Inh (PIM2)	%Inh (PIM3)	%Inh (PIP5K1A)	%Inh (PIP5K1C)	%Inh (PIP5K2B)	%Inh (PIP5K2C)	%Inh (PKAC-alpha)
O=C1NC(=O)C(c2ccc(Cl)cc2)=C1Nc1cccc(Cl)c1 [SB-317651]	8%	12%	0%	0%	2%	0%	28%	0%	20%	3%
Fc1ccc(-c2nc3n(c2-c2ccncc2)CCS3)cc1 [GI98581]	0%	0%	0%	0%	0%	33%	47%	0%	12%	33%
Cc1ccccc1-c1cc(-c2c[nH]nc2-c2ccccn2)ccn1 [GW680061]	0%	0%	0%	0%	0%	12%	39%	15%	28%	0%
CNC(=O)c1ccc(C)c(-n2c(C)cc(OCc3ccc(F)cc3F)c(Br)c2=O)c1	0%	40%	0%	0%	0%	0%	1%	0%	0%	0%
NS(=O)(=O)c1cccc(N/C=C2\C(=O)Nc3ccc(S(=O)(=O)Cc4c(Cl)cccc4Cl)cc32)c1 [GSK398099]	87%	0%	0%	0%	0%	0%	0%	0%	1%	0%
